For one sequence, binding signal results are on record in paper PMC7862700, “An all-to-all approach to the identification of sequence-specific readers for epigenetic DNA modifications on cytosine”.

Experiment in all cases: DAPPL (digital affinity profiling via proximity ligation, sequencing); 10 mM Tris-HCl pH 7.5, 50 mM NaCl, 1 mM DTT, 4% glycerol, room temperature, 30 min; GST-TFs on glutathione beads, 16-mer random dsDNA library, 0.1% formaldehyde crosslink after washing; high values mean tight binding
In experiment [1] the target is T1, FEV (Homo sapiens, UniProt Q99581 1-238).
T1 sequence: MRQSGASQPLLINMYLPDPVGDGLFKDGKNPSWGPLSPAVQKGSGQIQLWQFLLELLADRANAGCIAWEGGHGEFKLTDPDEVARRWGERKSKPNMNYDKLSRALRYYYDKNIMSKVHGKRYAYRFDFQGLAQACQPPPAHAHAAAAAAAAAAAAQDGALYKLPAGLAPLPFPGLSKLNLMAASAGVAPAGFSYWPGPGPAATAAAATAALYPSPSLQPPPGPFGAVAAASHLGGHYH
Particulars: protein: recombinant; tags: N-terminal GST; dsDNA, one strand shown. A digest of the protocol:
(§1)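 Binding signal is each hexamer's read frequency for a factor divided by its frequency in the tag-only sample. The factors were GST-fused human transcription factors from yeast, captured on glutathione beads, DNA-barcoded and pooled with that sample. Pools were incubated with 200 nmole of a random double-stranded 16-mer DNA library in Tris/NaCl/DTT/glycerol buffer at room temperature for 30 min, then washed, crosslinked with 0.1% formaldehyde, proximity-ligated with BsaI/T4 ligase (1 h, 37 °C), PCR-amplified and sequenced on an Illumina NextSeq500.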

Experiment [2] has as its target ETV5 (Homo sapiens, UniProt P41161 1-510). The following applies: protein: recombinant; tags: N-terminal GST; dsDNA, one strand shown. The method, boiled down: as §1
The target of experiment [3] is HSF1 (Homo sapiens, UniProt Q00613 1-529). The following applies: protein: recombinant; tags: N-terminal GST; chain copies: 3; dsDNA, one strand shown. A digest of the protocol: as §1
Experiment [4] concerns the target T2, SPIC (Homo sapiens, UniProt Q8N5J4 1-248).
T2 sequence: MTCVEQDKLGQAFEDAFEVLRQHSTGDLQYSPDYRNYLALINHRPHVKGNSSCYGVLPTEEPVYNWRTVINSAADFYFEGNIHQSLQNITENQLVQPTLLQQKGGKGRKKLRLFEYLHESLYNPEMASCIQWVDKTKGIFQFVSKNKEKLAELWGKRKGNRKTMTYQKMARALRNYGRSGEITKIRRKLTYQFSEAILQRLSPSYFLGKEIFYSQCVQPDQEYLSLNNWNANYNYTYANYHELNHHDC
Particulars: protein: recombinant; tags: N-terminal GST; dsDNA, one strand shown. A digest of the protocol:
as §1

The target in experiment [5] is ELF4 (Homo sapiens, UniProt Q99607 1-663). The following applies: protein: recombinant; tags: N-terminal GST; dsDNA, one strand shown. A digest of the protocol:
as §1

The target of experiment [6] is T3, ELK4 (Homo sapiens, UniProt P28324-2 1-405).
T3 sequence: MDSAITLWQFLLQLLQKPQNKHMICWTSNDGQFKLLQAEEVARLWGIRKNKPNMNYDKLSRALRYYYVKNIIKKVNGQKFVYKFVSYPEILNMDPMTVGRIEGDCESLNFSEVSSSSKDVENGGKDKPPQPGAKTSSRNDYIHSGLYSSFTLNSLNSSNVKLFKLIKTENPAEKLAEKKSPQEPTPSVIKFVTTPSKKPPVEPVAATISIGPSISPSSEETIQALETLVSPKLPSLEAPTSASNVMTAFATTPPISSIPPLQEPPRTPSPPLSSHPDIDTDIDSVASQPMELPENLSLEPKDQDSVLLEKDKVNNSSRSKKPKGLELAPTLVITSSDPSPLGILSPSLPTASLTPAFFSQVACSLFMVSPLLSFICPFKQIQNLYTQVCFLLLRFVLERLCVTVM
The following applies: protein: recombinant; tags: N-terminal GST; dsDNA, one strand shown. The method, boiled down: as §1

Experiment [7] deals with T4, ETV2 (Homo sapiens, UniProt O00321 1-342).
T4 sequence: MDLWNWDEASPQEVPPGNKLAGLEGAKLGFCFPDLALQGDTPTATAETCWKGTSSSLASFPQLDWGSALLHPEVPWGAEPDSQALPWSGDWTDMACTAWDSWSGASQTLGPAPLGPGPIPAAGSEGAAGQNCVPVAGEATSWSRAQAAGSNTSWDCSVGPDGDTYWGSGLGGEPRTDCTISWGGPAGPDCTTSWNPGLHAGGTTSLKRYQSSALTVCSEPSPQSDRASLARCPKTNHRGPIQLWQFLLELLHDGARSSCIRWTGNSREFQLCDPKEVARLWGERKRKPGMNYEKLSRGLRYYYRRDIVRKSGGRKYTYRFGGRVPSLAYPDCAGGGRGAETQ
The following applies: protein: recombinant; tags: N-terminal GST; dsDNA, one strand shown. The method, boiled down:
as §1

The target in experiment [8] is T5, ELF3 (Homo sapiens, UniProt P78545 1-371).
T5 sequence: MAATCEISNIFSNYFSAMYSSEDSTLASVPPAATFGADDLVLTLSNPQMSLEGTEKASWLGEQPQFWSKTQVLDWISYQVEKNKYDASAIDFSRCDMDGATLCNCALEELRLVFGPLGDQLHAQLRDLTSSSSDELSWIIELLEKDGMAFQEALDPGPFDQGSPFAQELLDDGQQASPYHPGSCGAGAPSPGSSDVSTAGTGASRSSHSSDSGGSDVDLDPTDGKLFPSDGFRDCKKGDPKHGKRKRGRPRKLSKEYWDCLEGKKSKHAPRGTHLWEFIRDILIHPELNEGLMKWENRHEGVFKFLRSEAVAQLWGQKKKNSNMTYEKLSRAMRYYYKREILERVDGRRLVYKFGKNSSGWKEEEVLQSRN
The following applies: protein: recombinant; tags: N-terminal GST; dsDNA, one strand shown. The method, boiled down:
as §1

Experiment [9] concerns the target CRX (Homo sapiens, UniProt O43186 1-299). The following applies: protein: recombinant; tags: N-terminal GST; dsDNA, one strand shown. A digest of the protocol:
as §1

In experiment [10] the target is ETV1 (Homo sapiens, UniProt P50549 1-477). The following applies: protein: recombinant; tags: N-terminal GST; dsDNA, one strand shown. The method, boiled down:
as §1

In experiment [11] the target is T6, ERF (Homo sapiens, UniProt P50548 1-548).
T6 sequence: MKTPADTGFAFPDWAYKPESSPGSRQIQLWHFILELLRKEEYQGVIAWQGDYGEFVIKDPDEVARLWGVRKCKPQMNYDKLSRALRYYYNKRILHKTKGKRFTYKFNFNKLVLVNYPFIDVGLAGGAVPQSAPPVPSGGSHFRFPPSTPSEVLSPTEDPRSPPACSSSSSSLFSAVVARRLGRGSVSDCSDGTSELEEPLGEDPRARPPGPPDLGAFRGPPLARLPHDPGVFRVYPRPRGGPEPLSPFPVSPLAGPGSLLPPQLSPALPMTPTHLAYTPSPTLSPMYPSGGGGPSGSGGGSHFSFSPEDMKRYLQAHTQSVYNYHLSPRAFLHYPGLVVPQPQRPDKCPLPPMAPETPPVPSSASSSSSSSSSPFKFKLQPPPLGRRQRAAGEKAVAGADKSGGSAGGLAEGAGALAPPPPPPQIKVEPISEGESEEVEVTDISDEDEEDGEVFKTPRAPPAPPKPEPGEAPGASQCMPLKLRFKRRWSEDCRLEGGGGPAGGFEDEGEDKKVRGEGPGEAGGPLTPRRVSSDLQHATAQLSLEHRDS
The following applies: protein: recombinant; tags: N-terminal GST; dsDNA, one strand shown. The method, boiled down: as §1

Experiment [12] concerns the target T7, ETV3L (Homo sapiens, UniProt Q6ZN32 1-361).
T7 sequence: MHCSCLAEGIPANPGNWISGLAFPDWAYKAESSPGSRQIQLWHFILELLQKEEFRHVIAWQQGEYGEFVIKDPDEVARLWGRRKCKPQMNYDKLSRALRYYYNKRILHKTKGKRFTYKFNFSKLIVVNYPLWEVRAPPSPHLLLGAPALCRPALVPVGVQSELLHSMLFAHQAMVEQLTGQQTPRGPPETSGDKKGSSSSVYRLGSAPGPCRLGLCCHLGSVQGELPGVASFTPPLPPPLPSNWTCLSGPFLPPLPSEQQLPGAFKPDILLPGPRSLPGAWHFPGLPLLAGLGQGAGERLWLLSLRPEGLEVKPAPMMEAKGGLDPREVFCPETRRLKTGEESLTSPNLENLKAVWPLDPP
The following applies: protein: recombinant; tags: N-terminal GST; dsDNA, one strand shown. A digest of the protocol:
as §1

Experiment [13] has as its target T8, ETS2 (Homo sapiens, UniProt P15036 1-469).
T8 sequence: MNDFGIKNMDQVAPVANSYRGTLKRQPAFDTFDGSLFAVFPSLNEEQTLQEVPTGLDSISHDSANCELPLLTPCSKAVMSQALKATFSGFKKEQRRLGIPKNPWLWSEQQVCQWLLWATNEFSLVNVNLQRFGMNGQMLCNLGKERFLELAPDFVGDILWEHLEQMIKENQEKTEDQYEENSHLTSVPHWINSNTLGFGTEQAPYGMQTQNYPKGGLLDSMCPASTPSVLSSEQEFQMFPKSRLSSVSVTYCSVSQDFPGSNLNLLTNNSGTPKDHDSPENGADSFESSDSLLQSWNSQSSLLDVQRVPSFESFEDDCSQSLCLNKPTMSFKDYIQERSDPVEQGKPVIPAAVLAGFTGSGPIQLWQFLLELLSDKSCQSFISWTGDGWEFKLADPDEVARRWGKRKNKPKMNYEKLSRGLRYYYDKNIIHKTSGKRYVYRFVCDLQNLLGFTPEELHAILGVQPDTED
Particulars: protein: recombinant; tags: N-terminal GST; dsDNA, one strand shown. The method, boiled down:
as §1

The target of experiment [14] is T9, SPDEF (Homo sapiens, UniProt O95238 1-335).
T9 sequence: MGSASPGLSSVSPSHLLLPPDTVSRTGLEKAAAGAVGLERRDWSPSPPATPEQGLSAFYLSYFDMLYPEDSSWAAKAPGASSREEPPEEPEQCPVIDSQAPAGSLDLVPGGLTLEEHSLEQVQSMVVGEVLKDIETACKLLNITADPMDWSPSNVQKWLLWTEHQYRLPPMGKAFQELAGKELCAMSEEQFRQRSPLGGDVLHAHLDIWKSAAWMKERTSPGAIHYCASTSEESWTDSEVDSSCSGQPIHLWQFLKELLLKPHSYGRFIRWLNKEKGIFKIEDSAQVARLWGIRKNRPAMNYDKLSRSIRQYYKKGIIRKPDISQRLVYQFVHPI
The following applies: protein: recombinant; tags: N-terminal GST; dsDNA, one strand shown. The method, boiled down:
as §1

Experiment [15] concerns the target T10, ETV7 (Homo sapiens, UniProt Q9Y603 1-341).
T10 sequence: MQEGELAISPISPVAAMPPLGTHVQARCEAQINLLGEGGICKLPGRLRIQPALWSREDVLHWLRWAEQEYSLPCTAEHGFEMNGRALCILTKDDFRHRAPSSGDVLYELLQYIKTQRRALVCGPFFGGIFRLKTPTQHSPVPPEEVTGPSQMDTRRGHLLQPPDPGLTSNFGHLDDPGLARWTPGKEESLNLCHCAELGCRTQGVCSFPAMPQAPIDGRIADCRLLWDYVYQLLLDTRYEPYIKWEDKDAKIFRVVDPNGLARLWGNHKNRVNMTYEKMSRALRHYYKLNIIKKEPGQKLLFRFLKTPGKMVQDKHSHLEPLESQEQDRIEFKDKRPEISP
The following applies: protein: recombinant; tags: N-terminal GST; dsDNA, one strand shown. A digest of the protocol:
as §1

Experiment [16] deals with T11, ELF5 (Homo sapiens, UniProt Q9UKW6-2 1-255).
T11 sequence: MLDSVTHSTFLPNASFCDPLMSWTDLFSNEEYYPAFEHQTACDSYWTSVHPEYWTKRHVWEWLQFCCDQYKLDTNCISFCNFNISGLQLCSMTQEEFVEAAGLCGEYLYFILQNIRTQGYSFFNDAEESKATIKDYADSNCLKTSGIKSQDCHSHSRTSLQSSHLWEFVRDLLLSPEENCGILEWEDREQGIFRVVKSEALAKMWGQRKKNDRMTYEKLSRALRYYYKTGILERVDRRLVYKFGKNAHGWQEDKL
The following applies: protein: recombinant; tags: N-terminal GST; dsDNA, one strand shown. A digest of the protocol: as §1

In experiment [17] the target is T12, ETV3 (Homo sapiens, UniProt P41162-2 1-143).
T12 sequence: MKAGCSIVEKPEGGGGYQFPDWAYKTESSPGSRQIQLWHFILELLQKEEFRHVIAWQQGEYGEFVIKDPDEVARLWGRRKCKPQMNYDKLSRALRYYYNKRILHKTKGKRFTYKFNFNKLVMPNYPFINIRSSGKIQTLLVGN
The following applies: protein: recombinant; tags: N-terminal GST; dsDNA, one strand shown. The method, boiled down: as §1

Experiment [18] concerns the target ETV6 (Homo sapiens, UniProt P41212 1-452). Particulars: protein: recombinant; tags: N-terminal GST; dsDNA, one strand shown. The method, boiled down:
as §1

ETV5, sequence (P41161 whole entry): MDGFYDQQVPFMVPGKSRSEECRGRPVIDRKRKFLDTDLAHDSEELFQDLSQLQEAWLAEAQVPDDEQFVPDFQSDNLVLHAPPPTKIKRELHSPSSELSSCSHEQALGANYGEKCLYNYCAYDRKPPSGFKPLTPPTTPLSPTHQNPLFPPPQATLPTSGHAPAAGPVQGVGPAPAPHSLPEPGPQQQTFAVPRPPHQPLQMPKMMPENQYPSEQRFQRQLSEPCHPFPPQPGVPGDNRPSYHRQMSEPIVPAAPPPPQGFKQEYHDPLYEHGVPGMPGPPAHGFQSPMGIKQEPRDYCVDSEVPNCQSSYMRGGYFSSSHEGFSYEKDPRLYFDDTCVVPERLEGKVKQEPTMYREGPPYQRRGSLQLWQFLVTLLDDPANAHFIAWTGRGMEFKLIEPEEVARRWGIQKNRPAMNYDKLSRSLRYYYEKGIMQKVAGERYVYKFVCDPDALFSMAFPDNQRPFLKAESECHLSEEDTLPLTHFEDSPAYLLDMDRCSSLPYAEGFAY
HSF1, sequence (Q00613 whole entry): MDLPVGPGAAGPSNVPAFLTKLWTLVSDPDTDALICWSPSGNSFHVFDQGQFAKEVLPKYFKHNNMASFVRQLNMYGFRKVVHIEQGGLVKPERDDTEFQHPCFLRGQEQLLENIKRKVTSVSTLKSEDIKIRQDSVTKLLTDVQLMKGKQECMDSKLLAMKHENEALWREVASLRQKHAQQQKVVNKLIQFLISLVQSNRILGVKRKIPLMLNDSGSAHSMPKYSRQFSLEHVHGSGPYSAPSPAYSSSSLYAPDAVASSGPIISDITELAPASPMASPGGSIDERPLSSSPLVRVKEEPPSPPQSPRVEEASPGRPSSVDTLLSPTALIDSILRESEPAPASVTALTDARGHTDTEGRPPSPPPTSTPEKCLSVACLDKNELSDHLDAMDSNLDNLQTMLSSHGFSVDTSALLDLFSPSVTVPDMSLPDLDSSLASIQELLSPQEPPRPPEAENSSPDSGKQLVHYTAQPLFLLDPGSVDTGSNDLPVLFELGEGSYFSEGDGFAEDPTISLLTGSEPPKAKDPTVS
ELF4, sequence (Q99607 whole entry): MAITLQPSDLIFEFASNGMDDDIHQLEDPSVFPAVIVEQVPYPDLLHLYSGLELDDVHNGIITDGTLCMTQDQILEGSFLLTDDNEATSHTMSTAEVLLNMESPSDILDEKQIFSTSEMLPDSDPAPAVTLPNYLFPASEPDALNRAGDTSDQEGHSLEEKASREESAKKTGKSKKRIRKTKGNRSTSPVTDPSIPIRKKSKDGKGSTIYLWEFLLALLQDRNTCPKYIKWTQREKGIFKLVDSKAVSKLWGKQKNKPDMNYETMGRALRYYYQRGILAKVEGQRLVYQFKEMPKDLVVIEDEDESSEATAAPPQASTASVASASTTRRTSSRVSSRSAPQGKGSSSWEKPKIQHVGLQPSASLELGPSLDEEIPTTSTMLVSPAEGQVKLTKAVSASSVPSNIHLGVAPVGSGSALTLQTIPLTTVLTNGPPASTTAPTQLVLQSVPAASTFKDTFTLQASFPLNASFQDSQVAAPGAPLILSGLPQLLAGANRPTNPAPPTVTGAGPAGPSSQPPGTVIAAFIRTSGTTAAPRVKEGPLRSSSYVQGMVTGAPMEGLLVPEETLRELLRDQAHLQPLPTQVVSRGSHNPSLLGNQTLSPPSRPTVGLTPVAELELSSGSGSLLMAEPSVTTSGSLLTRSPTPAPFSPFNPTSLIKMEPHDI
CRX, sequence (O43186 whole entry): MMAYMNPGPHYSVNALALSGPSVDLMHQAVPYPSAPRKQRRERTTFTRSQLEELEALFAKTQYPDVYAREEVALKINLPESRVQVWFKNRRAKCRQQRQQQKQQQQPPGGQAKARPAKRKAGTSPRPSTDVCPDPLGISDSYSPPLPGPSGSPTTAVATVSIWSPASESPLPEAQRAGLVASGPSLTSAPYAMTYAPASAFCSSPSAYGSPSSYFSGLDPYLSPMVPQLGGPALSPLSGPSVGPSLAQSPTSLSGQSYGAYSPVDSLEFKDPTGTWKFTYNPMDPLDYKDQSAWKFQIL
ETV1, sequence (P50549 whole entry): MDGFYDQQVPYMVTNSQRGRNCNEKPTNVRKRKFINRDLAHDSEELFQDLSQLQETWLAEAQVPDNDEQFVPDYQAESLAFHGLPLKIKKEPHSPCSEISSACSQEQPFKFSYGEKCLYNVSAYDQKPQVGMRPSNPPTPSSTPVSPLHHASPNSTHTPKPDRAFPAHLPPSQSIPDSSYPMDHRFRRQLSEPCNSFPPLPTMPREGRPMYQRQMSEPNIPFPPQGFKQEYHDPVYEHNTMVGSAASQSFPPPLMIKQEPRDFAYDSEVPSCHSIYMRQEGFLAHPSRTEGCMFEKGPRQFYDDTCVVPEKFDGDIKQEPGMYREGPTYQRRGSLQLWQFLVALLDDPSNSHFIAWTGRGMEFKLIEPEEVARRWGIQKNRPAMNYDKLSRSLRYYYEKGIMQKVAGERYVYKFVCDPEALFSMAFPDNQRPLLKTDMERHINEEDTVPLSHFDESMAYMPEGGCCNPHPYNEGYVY
ETV6, sequence (P41212 whole entry): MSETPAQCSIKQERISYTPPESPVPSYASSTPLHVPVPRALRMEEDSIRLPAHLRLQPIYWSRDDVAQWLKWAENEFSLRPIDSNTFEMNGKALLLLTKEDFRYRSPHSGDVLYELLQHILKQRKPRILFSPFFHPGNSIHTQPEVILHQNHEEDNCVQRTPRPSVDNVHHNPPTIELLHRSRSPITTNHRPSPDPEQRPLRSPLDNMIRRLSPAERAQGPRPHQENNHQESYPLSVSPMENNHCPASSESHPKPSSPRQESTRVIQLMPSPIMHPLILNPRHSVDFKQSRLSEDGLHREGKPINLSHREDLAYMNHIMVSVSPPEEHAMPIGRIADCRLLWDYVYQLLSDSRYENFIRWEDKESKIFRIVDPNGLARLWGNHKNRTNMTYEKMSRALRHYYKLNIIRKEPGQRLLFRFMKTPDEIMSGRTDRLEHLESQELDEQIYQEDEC

For ATCCGG, the binding signal in [1] was 4.68 fold enrichment (6-mer frequency, TF over GST control); in experiment [2], 2.87 fold enrichment (6-mer frequency, TF over GST control); in [3], 1.31 fold enrichment (6-mer frequency, TF over GST control); in [4], 2.35 fold enrichment (6-mer frequency, TF over GST control); in experiment [5] it was 2.17 fold enrichment (6-mer frequency, TF over GST control); in experiment [6], 2.1 fold enrichment (6-mer frequency, TF over GST control). Also, the binding signal was 2.6 fold enrichment (6-mer frequency, TF over GST control) in [7]; 2.31 fold enrichment (6-mer frequency, TF over GST control) in experiment [8]; 1.48 fold enrichment (6-mer frequency, TF over GST control) in experiment [9]; 2.66 fold enrichment (6-mer frequency, TF over GST control) in experiment [10]; 2.34 fold enrichment (6-mer frequency, TF over GST control) in [11]; 2.49 fold enrichment (6-mer frequency, TF over GST control) in experiment [12]. The binding signal in experiment [13] was 2.66 fold enrichment (6-mer frequency, TF over GST control); in experiment [14], 4.67 fold enrichment (6-mer frequency, TF over GST control); in [15], 2.25 fold enrichment (6-mer frequency, TF over GST control); in experiment [16], 3.06 fold enrichment (6-mer frequency, TF over GST control); in [17], 2.9 fold enrichment (6-mer frequency, TF over GST control); in experiment [18], 2.37 fold enrichment (6-mer frequency, TF over GST control).
